This note sets out measurements from PubChem BioAssay (NCI).

Holding throughout (assay): NCI-60 one-dose screen, 48 h (100 = growth as untreated, 0 = no growth, -100 = all killed)
Common to all, as to details: 10 µM

Experiment [1] deals with NCI-H23 lung.
For experiment [2], the system named is NCI-H226 lung.
Experiment [3] concerns NCI-H322M lung.
For experiment [4], the system named is HOP-62 NSCLC.
Experiment [5] has as its system NCI-H460 lung.
Experiment [6] relates to NCI-H522 lung.
Experiment [7] relates to A549/ATCC NSCLC.
The test system of experiment [8] is 786-0 renal.
For experiment [9], the system named is COLO 205 colon.
For experiment [10], the system named is DU-145 prostate.
Experiment [11] deals with K-562 leukemia.
Experiment [12] deals with MALME-3M melanoma.
Experiment [13] concerns MDA-MB-231 breast.
Experiment [14] concerns RXF 393 renal.
Experiment [15] relates to SF-268 CNS.
Experiment [16] has as its system SF-295 CNS.
Experiment [17] concerns SF-539 CNS.
The subject of experiment [18] is UACC-257 melanoma.
Experiment [19] relates to M14 melanoma.

Compounds without any hit were thinned out: in the full panel of roughly 83,000, 20% have a hit.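 Activity criterion: percent growth below 10, measured after cells in 96-well plates were exposed to a single compound concentration for 48 hours.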 Unmarked numbers belong to inactive results. The source made the active and inactive calls.

With `CCOC(=O)Nc1cc2c(c(N)n1)N=C(c1ccccc1)CO2`, the growth was 34.8% in experiment [1]; 39.6% in experiment [2]; 15.3% in [3]; 50% in experiment [4]; 8.86% (active) in experiment [5]; -13.9% (active) in experiment [6]. Further, the growth is 23.3% in experiment [7]; 39.1% in experiment [8]; 6.19% (active) in experiment [9]; 10.6% in experiment [10]; 10.1% in [11]; 64.8% in experiment [12]. Besides, the growth in [13] is 13.6%; in experiment [14], 27.3%; in [15], 38.4%; in experiment [16], 17%; in experiment [17] it was 1.93% (active); in experiment [18], 86.4%. Besides, in experiment [19], the growth was 15.4%.
`O=C1C=C(Nc2ccc([N+](=O)[O-])cc2)c2ccccc2C1=O`: the growth in [1] is 30.1%; in [2], 77.6%; in experiment [3], 75.3%; in experiment [4], 51.9%; in experiment [5], 46.4%; in experiment [6], 21.5%. Besides, the growth in experiment [7] is 33.3%; in experiment [8], 66.6%; in [9], 105%; in [10] it was 68.9%; in [11] it was 13.2%; in experiment [12], 51.6%. Also, the growth is 22.5% in experiment [13]; 69.2% in experiment [14]; 55.6% in [15]; 53.1% in [16]; 36.8% in experiment [17]; 48.8% in [18]. In addition, the growth in experiment [19] was 13.3%.
Take `O=C(Nc1cccc(NC(=O)Nc2cc(C(F)(F)F)ccc2Cl)c1)Nc1cc(C(F)(F)F)ccc1Cl`: the growth in experiment [1] was 20.4%; in experiment [2] it was 34.3%; in [3], 38%; in experiment [4], 21.8%; in experiment [5] it was 4.58% (active); in [6] it was -27.7% (active). Besides, the growth was 11.6% in experiment [7]; 51.7% in experiment [8]; 1.37% (active) in experiment [9]; 30.8% in experiment [10]; 16.3% in experiment [11]; 2.44% (active) in [12]. Moreover, the growth is 1.95% (active) in experiment [13]; 32% in experiment [14]; 48.5% in experiment [15]; -23.9% (active) in experiment [16]; 34% in experiment [17]; -4.1% (active) in [18]. Further, the growth in experiment [19] is 21.6%.
As for `CN(C)C(=O)Oc1cccc([N+](C)(C)C)c1`, the growth in experiment [1] was 109%; in experiment [2], 92.8%; in experiment [3], 129%; in experiment [4], 100%; in [5] it was 113%; in [6], 109%. In addition, the growth in experiment [7] was 102%; in experiment [8], 116%; in experiment [9], 109%; in experiment [10], 113%; in experiment [11], 104%; in experiment [12] it was 131%. Also, the growth in experiment [13] is 91.1%; in experiment [14], 114%; in experiment [15] it was 106%; in [16], 96.8%; in [17] it was 106%; in experiment [18], 97.8%. In [19], the growth is 126%.
As for `Nc1ccc(N=Nc2ccc(O)cc2)c(N)n1`, the growth in [1] is 91.2%; in experiment [2], 75.8%; in experiment [3], 97.4%; in experiment [4], 99.7%; in [5], 84.1%; in experiment [6], 47%. Further, the growth is 69.2% in experiment [7]; 65.3% in [8]; 109% in experiment [9]; 79.3% in experiment [10]; 39.2% in experiment [11]; 72% in experiment [12]. For the same molecule, the growth is 73.7% in experiment [13]; 91.6% in [14]; 73.1% in experiment [15]; 66.5% in [17]; 97.9% in experiment [18]; 70.9% in experiment [19].
With `COc1cc(C2NC(=O)C(C#N)=C(Nc3cccc(C)c3)S2)ccc1O` (stereo unspecified), the growth was 103% in experiment [1]; 104% in experiment [2]; 106% in experiment [3]; 98.1% in [4]; 99.5% in experiment [5]; 47.5% in [6]. Further, the growth in experiment [7] was 32.5%; in experiment [8] it was 105%; in experiment [9], 119%; in experiment [10], 122%; in experiment [11] it was 93.8%; in [12], 108%. The growth in [13] was 99.2%; in experiment [14] it was 103%; in [15], 109%; in [16] it was 101%; in [17] it was 90.4%; in experiment [18] it was -2.62% (active). For the same molecule, the growth in [19] is 101%.
Take `CCCC[P+](c1ccccc1)(c1ccccc1)c1ccccc1`: the growth in [1] was 44.4%; in [2], 67%; in experiment [3], 95.1%; in experiment [4], 80.2%; in [5], 53.4%; in experiment [6] it was 39.6%. Also, the growth in experiment [7] was 53.7%; in experiment [8], 98.9%; in experiment [9], 32.2%; in experiment [10] it was 62.5%; in [11], 24.4%; in [12] it was 41%. For the same molecule, the growth in experiment [13] was 84.3%; in [14] it was 102%; in experiment [15], 67.2%; in experiment [17] it was 64.5%; in experiment [18], 17%; in [19] it was 54.9%.
For the molecule `CC(C)(C)c1cc(O)c(C(C)(C)C)cc1O`, the growth in [1] is 96.3%; in experiment [2], 67.8%; in [3], 100%; in experiment [4] it was 105%; in [5], 96.3%; in experiment [6], 63.3%. The growth in experiment [7] is 87.4%; in experiment [8] it was 95.8%; in [9], 108%; in experiment [10] it was 108%; in [11] it was 96.7%; in [13], 88.9%. Besides, the growth in experiment [15] was 95.8%; in experiment [16] it was 85.7%; in experiment [17] it was 86.1%; in experiment [18], 85.6%; in experiment [19] it was 103%.
`C#CC(C)(O)c1ccc(Cl)cc1` (stereo unspecified): the growth in [1] is 92.4%; in experiment [2], 78.2%; in experiment [3], 99.9%; in experiment [4], 84.6%; in experiment [5] it was 104%; in experiment [6], 91.4%. Also, the growth in [7] was 99.2%; in experiment [8], 95.5%; in experiment [9], 103%; in experiment [10] it was 112%; in experiment [11] it was 91.3%; in experiment [12] it was 125%. In addition, the growth was 102% in experiment [13]; 103% in experiment [15]; 90.8% in experiment [16]; 96.3% in experiment [17]; 101% in [18]; 98.8% in experiment [19].
